Test results from the supplement of paper PMC4466140.

Target: AgAbp1
Experiment: SPOT peptide array binding signal intensity (averaged, normalized) (arbitrary units (background-subtracted, floor 0; scale differs between SH3 domains)); higher = stronger binding of the SH3 domain to the peptide
Method in brief: (§1)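 Peptides were synthetic 15-mers on cellulose membranes, with every cysteine replaced by serine. They were incubated overnight at 4°C with GST-SH3 domains from four yeast species at 10 μg/ml in TBS-based blocking buffer. Binding signal, the replicate-averaged normalized and background-subtracted spot intensity, is in arbitrary units that differ between domains.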

| Binder | SPOT peptide array binding signal intensity |
| --- | --- |
| PKRRAPPPVPKKPSS | 5860 |

Target: AgBbc1
Experiment: as above
Method in brief: as §1

| Binder | SPOT peptide array binding signal intensity |
| --- | --- |
| PKRRAPPPVPKKPSS | 1440 |

Target: AgBem1-D1
Experiment: as above
Method in brief: as §1

| Binder | SPOT peptide array binding signal intensity |
| --- | --- |
| PKRRAPPPVPKKPSS | 221 |

Target: AgBzz1-D1
Experiment: as above
Method in brief: as §1

| Binder | SPOT peptide array binding signal intensity |
| --- | --- |
| PKRRAPPPVPKKPSS | 2030 |

Target: AgBzz1-D2
Experiment: as above
Method in brief: as §1

| Binder | SPOT peptide array binding signal intensity |
| --- | --- |
| PKRRAPPPVPKKPSS | 987 |

Target: AgCyk3
Experiment: as above
Method in brief: as §1

| Binder | SPOT peptide array binding signal intensity |
| --- | --- |
| PKRRAPPPVPKKPSS | 1 |

Target: AgFus1
Experiment: as above
Method in brief: as §1

| Binder | SPOT peptide array binding signal intensity |
| --- | --- |
| PKRRAPPPVPKKPSS | 21.5 |

Target: AgHof1
Experiment: as above
Method in brief: as §1

| Binder | SPOT peptide array binding signal intensity |
| --- | --- |
| PKRRAPPPVPKKPSS | 530 |

Target: AgHse1
Experiment: as above
Method in brief: as §1

| Binder | SPOT peptide array binding signal intensity |
| --- | --- |
| PKRRAPPPVPKKPSS | 122 |

Target: AgLsb1
Experiment: as above
Method in brief: as §1

| Binder | SPOT peptide array binding signal intensity |
| --- | --- |
| PKRRAPPPVPKKPSS | 784 |

Target: AgLsb4
Experiment: as above
Method in brief: as §1

| Binder | SPOT peptide array binding signal intensity |
| --- | --- |
| PKRRAPPPVPKKPSS | 158 |

Target: AgMyo5
Experiment: as above
Method in brief: as §1

| Binder | SPOT peptide array binding signal intensity |
| --- | --- |
| PKRRAPPPVPKKPSS | 73.5 |

Target: AgNbp2
Experiment: as above
Method in brief: as §1

| Binder | SPOT peptide array binding signal intensity |
| --- | --- |
| PKRRAPPPVPKKPSS | 5620 |

Target: AgRvs167
Experiment: as above
Method in brief: as §1

| Binder | SPOT peptide array binding signal intensity |
| --- | --- |
| PKRRAPPPVPKKPSS | 100 |

Target: AgSho1
Experiment: as above
Method in brief: as §1

| Binder | SPOT peptide array binding signal intensity |
| --- | --- |
| PKRRAPPPVPKKPSS | 479 |

Target: AgSla1-D1-D2
Experiment: as above
Method in brief: as §1

| Binder | SPOT peptide array binding signal intensity |
| --- | --- |
| PKRRAPPPVPKKPSS | 96 |

Target: AgSla1-D3
Experiment: as above
Method in brief: as §1

| Binder | SPOT peptide array binding signal intensity |
| --- | --- |
| PKRRAPPPVPKKPSS | 856 |

Target: CaAbp1-D1
Experiment: as above
Method in brief: as §1

| Binder | SPOT peptide array binding signal intensity |
| --- | --- |
| PKRRAPPPVPKKPSS | 2910 |

Target: CaAbp1-D2
Experiment: as above
Method in brief: as §1

| Binder | SPOT peptide array binding signal intensity |
| --- | --- |
| PKRRAPPPVPKKPSS | 5120 |

Target: CaBbc1
Experiment: as above
Method in brief: as §1

| Binder | SPOT peptide array binding signal intensity |
| --- | --- |
| PKRRAPPPVPKKPSS | 1940 |

Target: CaBem1-D1
Experiment: as above
Method in brief: as §1

| Binder | SPOT peptide array binding signal intensity |
| --- | --- |
| PKRRAPPPVPKKPSS | 110 |

Target: CaBzz1-D1
Experiment: as above
Method in brief: as §1

| Binder | SPOT peptide array binding signal intensity |
| --- | --- |
| PKRRAPPPVPKKPSS | 6700 |

Target: CaBzz1-D2
Experiment: as above
Method in brief: as §1

| Binder | SPOT peptide array binding signal intensity |
| --- | --- |
| PKRRAPPPVPKKPSS | 5750 |

Target: CaCyk3
Experiment: as above
Method in brief: as §1

| Binder | SPOT peptide array binding signal intensity |
| --- | --- |
| PKRRAPPPVPKKPSS | 142 |

Target: CaFus1
Experiment: as above
Method in brief: as §1

| Binder | SPOT peptide array binding signal intensity |
| --- | --- |
| PKRRAPPPVPKKPSS | 188 |

Target: CaHof1
Experiment: as above
Method in brief: as §1

| Binder | SPOT peptide array binding signal intensity |
| --- | --- |
| PKRRAPPPVPKKPSS | 0.5 |

Target: CaHse1
Experiment: as above
Method in brief: as §1

| Binder | SPOT peptide array binding signal intensity |
| --- | --- |
| PKRRAPPPVPKKPSS | 788 |

Target: CaLsb1
Experiment: as above
Method in brief: as §1

| Binder | SPOT peptide array binding signal intensity |
| --- | --- |
| PKRRAPPPVPKKPSS | 0.5 |

Target: CaLsb4
Experiment: as above
Method in brief: as §1

| Binder | SPOT peptide array binding signal intensity |
| --- | --- |
| PKRRAPPPVPKKPSS | 2470 |

Target: CaMyo5
Experiment: as above
Method in brief: as §1

| Binder | SPOT peptide array binding signal intensity |
| --- | --- |
| PKRRAPPPVPKKPSS | 2 |

Target: SpBzz1-D2
Experiment: as above
Method in brief: as §1

| Binder | SPOT peptide array binding signal intensity |
| --- | --- |
| DTIDNVKSKIQDKEG | ≤ 0 |

Target: SpCyk3
Experiment: as above
Method in brief: as §1

| Binder | SPOT peptide array binding signal intensity |
| --- | --- |
| DTIDNVKSKIQDKEG | ≤ 0 |

Target: SpHof1
Experiment: as above
Method in brief: as §1

| Binder | SPOT peptide array binding signal intensity |
| --- | --- |
| DTIDNVKSKIQDKEG | ≤ 0 |

Target: SpHof1-2
Experiment: as above
Method in brief: as §1

| Binder | SPOT peptide array binding signal intensity |
| --- | --- |
| DTIDNVKSKIQDKEG | ≤ 0 |

Target: SpHof1-3
Experiment: as above
Method in brief: as §1

| Binder | SPOT peptide array binding signal intensity |
| --- | --- |
| DTIDNVKSKIQDKEG | 7.75 |

Target: SpHse1
Experiment: as above
Method in brief: as §1

| Binder | SPOT peptide array binding signal intensity |
| --- | --- |
| DTIDNVKSKIQDKEG | ≤ 0 |

Target: SpLsb1
Experiment: as above
Method in brief: as §1

| Binder | SPOT peptide array binding signal intensity |
| --- | --- |
| DTIDNVKSKIQDKEG | ≤ 0 |

Target: SpLsb4
Experiment: as above
Method in brief: as §1

| Binder | SPOT peptide array binding signal intensity |
| --- | --- |
| DTIDNVKSKIQDKEG | ≤ 0 |

Target: SpMyo1
Experiment: as above
Method in brief: as §1

| Binder | SPOT peptide array binding signal intensity |
| --- | --- |
| DTIDNVKSKIQDKEG | ≤ 0 |

Target: SpNbp2
Experiment: as above
Method in brief: as §1

| Binder | SPOT peptide array binding signal intensity |
| --- | --- |
| DTIDNVKSKIQDKEG | ≤ 0 |

Target: SpPex13
Experiment: as above
Method in brief: as §1

| Binder | SPOT peptide array binding signal intensity |
| --- | --- |
| DTIDNVKSKIQDKEG | ≤ 0 |

Target: SpRvs167
Experiment: as above
Method in brief: as §1

| Binder | SPOT peptide array binding signal intensity |
| --- | --- |
| DTIDNVKSKIQDKEG | ≤ 0 |

Target: SpSla1-D1-D2
Experiment: as above
Method in brief: as §1

| Binder | SPOT peptide array binding signal intensity |
| --- | --- |
| DTIDNVKSKIQDKEG | ≤ 0 |

Target: SpSla1-D3
Experiment: as above
Method in brief: as §1

| Binder | SPOT peptide array binding signal intensity |
| --- | --- |
| DTIDNVKSKIQDKEG | ≤ 0 |
